Screens deposited in PubChem by several laboratories.
Most compounds without a hit are left out; they make up all but 1.9% or so of the library.
Ba/F3 V617F tox: reduce viability of Ba/F3 cells dependent on JAK2V617F; Ba/F3 EpoR-JAK2V617F viability, ATP luminescence; inhibition, % at 5.6 µM; 220,000 compounds, 1.1% hits;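 active means inhibition above the campaign mean plus 3 SD over all tested compounds, cut at about 24% in these data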;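 further: cytokine-independent growth of Ba/F3 cells driven by EpoR plus mutant JAK2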
IEC-6 cytotox: counter-screen for KLF5 inhibitors: cytotoxicity in IEC-6 cells. IEC-6 cytotoxicity, luminescence viability. 290,000 compounds, 0.78% hits. inhibition, % at 5 µM. AID 1825; in the data active means inhibition above about 22%
KLF5 inh: inhibitors of KLF5 expression; DLD-1 KLF5 promoter-luciferase reporter, luminescence; 290,000 compounds, 0.23% hits; inhibition, % at 5 µM;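 active means inhibition above a per-plate limit of that plate's mean compound inhibition plus 3 SD, cut at about 60% in these data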;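 further: higher means less KLF5 promoter-driven luciferase light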
APP 5UTR inh: APP translation inhibition. SH-SY5Y APP 5'UTR-luciferase reporter, luminescence. inhibition, % at 2 µM. 190,000 compounds, 0.82% hits. AID 1285;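 active means inhibition above a set limit, derived from the sample mean plus 3 SD, cut at about 45% in these data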
BaF3 tox: parental Ba/F3 viability inhibition as JAK2V617F counter-screen. CellTiter-Glo ATP luminescence. inhibition, % at 5.6 µM. 220,000 compounds, 1.1% hits;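 active means inhibition above a per-campaign cutoff, the mean inhibition of all tested compounds plus 3 SD, cut at about 27% in these data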
BaF3 parental 2: counter-screen for JAK2V617F inhibitors: parental Ba/F3 viability inhibitors | inhibition, % at 5.6 µM | CellTiter-Glo luminescence; cells kept alive by added IL-3 | shares compounds with Ba/F3 V617F tox | 580 compounds, 31% hits | AID 1520;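 active means cell growth inhibition above the hit limit set in the earlier mutant JAK2 cell screen, cut at about 27% in these data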
JAK2V617F confrm: confirmation: loss of viability in JAK2V617F-dependent Ba/F3 cells | shares compounds with Ba/F3 V617F tox | Ba/F3 EpoR-JAK2V617F viability, CellTiter-Glo luminescence | inhibition, % at 5.6 µM | 580 compounds, 66% hits;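 active means mean inhibition above the hit cutoff derived in the earlier primary screen, cut at about 25% in these data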;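 further: higher means lower luminescence from reduced cell ATP and viability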
Each line names hits and unclear results; the compound was inactive in the other large screens (follow-up assays come after a bar, where shown).

CCN(CC)S(=O)(=O)c1ccc(N/N=C(\C)c2ccncc2)nc1	none (no result: Ba/F3 V617F tox, APP 5UTR inh, BaF3 tox)
COc1cc2c(cc1OC)C(c1ccccc1)=NCC2	none
COc1cccc(-c2cc(=O)c3cc(NC(=O)c4ccc(Cl)cc4)ccc3[nH]2)c1	APP 5UTR inh 78.0
O=C1C2C3C=CC(CC3)C2C(=O)N1c1ccc2c(c1)OCO2 (stereo unspecified)	none
CCCC(=O)Nc1ccc(C(=O)NNC(=O)COc2ccc(Br)c(C)c2)cc1	APP 5UTR inh 50
CC#CC[N+](C)(C)CCCCCCCCCC	Ba/F3 V617F tox 95.4, BaF3 tox 78.8 (no result: APP 5UTR inh)
O=C(NCCCN1CCOCC1)c1ccc(NC(=O)C2COc3ccccc3O2)cc1 (stereo unspecified)	BaF3 tox 89.8
O=C(/C(=N/N=C/c1ccc(O)c(O)c1)c1ccccc1)c1ccccc1	Ba/F3 V617F tox 49.1 | BaF3 parental 2 inactive | JAK2V617F confrm 98.8
Oc1ccc(-c2csc(Nc3ncccn3)n2)cc1O	Ba/F3 V617F tox 37.0 | BaF3 parental 2 28.0 | JAK2V617F confrm 91.1
O=C(CSc1ncc(-c2ccccc2)n1C1CCCC1)N1CCc2ccccc21	none
FC(F)(F)c1n[nH]c(=S)n1/N=C/c1ccco1	Ba/F3 V617F tox 35.5 | BaF3 parental 2 inactive | JAK2V617F confrm inactive
O=C(COC(=O)c1ccc(S(=O)(=O)N2CCOCC2)cc1)NCc1cccs1	none
COc1ccc(-n2cc(-c3ccc(Br)cc3)[nH]c2=S)cc1	none
CCOC(=O)c1[nH]c(C)c(C(=O)OC)c1C	none (no result: APP 5UTR inh)
Cc1cc(Br)ccc1NC(=O)CN(C)Cc1cccs1	none (no result: Ba/F3 V617F tox, APP 5UTR inh, BaF3 tox)
O=C(Nn1c(-c2ccc(F)cc2)nc2ccccc2c1=O)c1cccnc1	Ba/F3 V617F tox 66 | BaF3 parental 2 inactive | JAK2V617F confrm inactive
O=C(c1ccc(-n2ccnc2)cc1)N1CCCC(CO)(Cc2cccc(Cl)c2)C1 (stereo unspecified)	none (no result: Ba/F3 V617F tox, APP 5UTR inh, BaF3 tox)
COc1ccc(CCN(C)C(=O)C2CCN(Cc3cccc(OC)c3OC)CC2)cc1OC	Ba/F3 V617F tox 31.2 | BaF3 parental 2 inactive | JAK2V617F confrm inactive
CC(=O)Nc1ccc(S(=O)(=O)N(Cc2ccccc2)C(C)C)cc1	Ba/F3 V617F tox 32, BaF3 tox 50
CS(=O)(=O)c1ncc(Cl)c(C(=O)Nc2ccc(N3CCOCC3)cc2)n1	none
CCN(Cc1ccncc1)C(=O)c1ccccc1NS(=O)(=O)c1ccc(Br)cc1	none (no result: APP 5UTR inh)
Cc1cnc(C(=O)OCC(=O)NC(C)C)cn1	BaF3 tox 51
COc1cccc(/C=N/NC(=O)c2[nH]c(C)c(C(=O)N/N=C/c3cccc(OC)c3O)c2C)c1O	Ba/F3 V617F tox 41.5 | BaF3 parental 2 inactive | JAK2V617F confrm 70.2
CC1(C)CC(=O)C(C=NCCN2CCN(C(=S)Nc3ccc(F)cc3)CC2)=C(O)C1	Ba/F3 V617F tox 36.9 | BaF3 parental 2 inactive | JAK2V617F confrm 40.0
S=C(Nc1ccccc1)N1CCCCC1	none
O=C(NCCc1ccccc1)C1CCCN(C(=O)Nc2ccc(F)cc2)C1 (stereo unspecified)	none (no result: Ba/F3 V617F tox, APP 5UTR inh, BaF3 tox)
CN=c1scc(-c2ccc(F)cc2)n1/N=C/c1ccc(O)c(O)c1	Ba/F3 V617F tox 98, BaF3 tox 36
CCOC(=O)c1c(NC(=O)C(C)N2CCN(C(=O)c3ccco3)CC2)sc2c1CCCC2 (stereo unspecified)	Ba/F3 V617F tox 27.9 | BaF3 parental 2 inactive | JAK2V617F confrm inactive
CCCCC(=O)Nc1ccc(NCc2ccc(C)s2)cc1	none (no result: Ba/F3 V617F tox, APP 5UTR inh, BaF3 tox)
O=C(CCl)N(c1ccc(Cl)cc1)c1c[nH]c2ccccc12	Ba/F3 V617F tox 72 | BaF3 parental 2 73 | JAK2V617F confrm 99
COc1cccc2cc(C(=O)OCC(=O)NCc3ccc4c(c3)OCO4)c(=O)oc12	none (no result: APP 5UTR inh)
Cc1ccc(NC(=S)N(CCN(C)C)Cc2cc3cccc(C)c3[nH]c2=O)cc1	Ba/F3 V617F tox 43.0 | BaF3 parental 2 inactive | JAK2V617F confrm 39.0
O=S(=O)(CCSc1nc2ccccc2o1)c1nc2ccccc2s1	Ba/F3 V617F tox 82.9 | BaF3 parental 2 29.3 | JAK2V617F confrm 98.8
O=C(NC1(C(F)(F)F)Oc2ccccc2O1)N1CCCC1	Ba/F3 V617F tox 40.5 | BaF3 parental 2 inactive | JAK2V617F confrm 36.0
COCCOC(=O)c1[nH]c2c(c1C)C(=O)CC(c1ccco1)C2 (stereo unspecified)	Ba/F3 V617F tox 76.1, APP 5UTR inh 95.5, BaF3 tox 76.8
O=C(c1ccccc1)c1ccccc1N1C(=O)C=CC1=O	Ba/F3 V617F tox 32.0 (no result: APP 5UTR inh) | BaF3 parental 2 inactive | JAK2V617F confrm 26.2
Cc1sc2nc(-c3ccncc3)[nH]c(=O)c2c1-c1ccccc1	none
Cc1cc(NC(=O)CCCn2ccc([N+](=O)[O-])n2)n(Cc2ccc(F)cc2)n1	none
O=c1oc2ccccc2c2c1ncn2CCN1CCOCC1	Ba/F3 V617F tox 61.5 | BaF3 parental 2 inactive | JAK2V617F confrm inactive
Cc1cc(C)nc(SC2=CS(=O)(=O)c3ccccc32)n1	none
c1ccc(Sc2cccc3ccccc23)c(CNC2=NCCN2)c1	Ba/F3 V617F tox 34.4 | BaF3 parental 2 39.3 | JAK2V617F confrm 47.9
O=C(N/N=C/c1c(O)ccc2ccccc12)c1ccc(CO)nc1	none (no result: Ba/F3 V617F tox, APP 5UTR inh, BaF3 tox)
O=C(Cc1cccc2ccccc12)Nc1c(F)cccc1F	none (no result: Ba/F3 V617F tox, APP 5UTR inh, BaF3 tox)
Cc1nn2c(NCCN3CCOCC3)c3c(nc2c1-c1ccccc1)CCCC3	none (no result: APP 5UTR inh)
Cc1ccc(-n2c(-c3ccccc3)c[n+]3c2CCC3)cc1	Ba/F3 V617F tox 77, BaF3 tox 68
Cc1ccccc1/C=N/NC(=O)Cn1nnc(N)n1	none
CN1CCN(c2ccc([N+](=O)[O-])cc2C(=O)c2ccccc2)CC1	none
O=C1C2C3C=CC(C3)C2C(=O)N1c1ccc2c(c1)OCO2 (stereo unspecified)	Ba/F3 V617F tox 57 | BaF3 parental 2 inactive | JAK2V617F confrm inactive
COc1cc2c(cc1OC)C(c1ccccc1N)=NCC2	Ba/F3 V617F tox 38, BaF3 tox 47 (no result: APP 5UTR inh)
Cc1cc(C)c(NC(=O)COC(=O)c2cc([N+](=O)[O-])ccc2N2CCOCC2)c(C)c1	none (no result: Ba/F3 V617F tox, APP 5UTR inh, BaF3 tox)
Oc1ccc(/C=N/Nc2nc(N3CCCC3)nc(N3CCCC3)n2)cc1O	Ba/F3 V617F tox 45.9 | BaF3 parental 2 70.8 | JAK2V617F confrm 98.0
CC(C)NC(=O)CSc1nc(N)c(-c2ccccc2)c(=O)[nH]1	none
Cc1ccc(Cl)cc1NC1=C/C(=N\S(=O)(=O)c2cccs2)c2ccccc2C1=O	none
CCN(CC)CCNC(=O)c1ccc(Cl)c(S(=O)(=O)Nc2ccc(Cl)cc2)c1	APP 5UTR inh 60
CC(=O)Nc1ccc(S(=O)(=O)N(C)Cc2ccccc2)cc1	none
CC(=O)c1ccc(-n2nnnc2SCC(=O)NC2CCCCC2)cc1	none (no result: Ba/F3 V617F tox, APP 5UTR inh, BaF3 tox)
CCCCc1ccc(NC2=NCC(=O)N2CCc2ccccc2)cc1	none
